Bioassay records (PubChem)
Sampled rows, rich in hits. Any-hit rate of the full collection: about 3.5%.
FBW7 activator: activators of human E3 ligase FBW7; 650,000 compounds, 0.13% hits; Q969H0; AlphaScreen FBW7–phospho-cyclin E peptide binding, activator screen; normalized activity (activation), % at 26.1 µM; in the data active = normalized activity above about 1.9%;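 note: purified mutant Fbw7 with reduced substrate affinity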
Target sequence (Q969H0 whole entry, looked up): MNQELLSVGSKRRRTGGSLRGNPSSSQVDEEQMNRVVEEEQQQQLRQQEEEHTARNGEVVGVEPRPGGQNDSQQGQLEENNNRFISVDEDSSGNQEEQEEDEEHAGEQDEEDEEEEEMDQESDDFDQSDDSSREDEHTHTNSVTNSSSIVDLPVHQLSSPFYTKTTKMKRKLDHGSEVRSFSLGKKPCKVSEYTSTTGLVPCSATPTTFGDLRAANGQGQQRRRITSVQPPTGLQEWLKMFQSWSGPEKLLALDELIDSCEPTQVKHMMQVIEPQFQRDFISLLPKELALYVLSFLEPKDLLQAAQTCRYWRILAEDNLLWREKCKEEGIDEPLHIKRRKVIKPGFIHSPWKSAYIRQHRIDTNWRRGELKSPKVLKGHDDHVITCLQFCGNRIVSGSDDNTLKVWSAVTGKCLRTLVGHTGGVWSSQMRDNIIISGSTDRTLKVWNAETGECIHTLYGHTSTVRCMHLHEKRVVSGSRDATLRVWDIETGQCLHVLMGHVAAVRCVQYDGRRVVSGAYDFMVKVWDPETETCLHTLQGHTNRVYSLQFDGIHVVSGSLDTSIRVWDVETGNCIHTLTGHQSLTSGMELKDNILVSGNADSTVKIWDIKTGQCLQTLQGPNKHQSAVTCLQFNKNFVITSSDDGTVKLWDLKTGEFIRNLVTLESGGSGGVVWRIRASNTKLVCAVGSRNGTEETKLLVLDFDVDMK
TEAD-YAP block: TEAD-YAP interaction inhibition; inhibition, % at 9.12 µM; 640,000 compounds, 1.4% hits; HEK-TIYL cells, TEAD-Gal4/YAP UAS-luciferase luminescence; in the data active = inhibition above about 32%;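 note: 0% = median of test compound wells and 100% = reference inhibitor wells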
GPR151 ag: activates the human receptor GPR151; Q8TDV0; PathHunter beta-arrestin GPR151 cells, luminescence; activation, % at 11.2 µM; 650,000 compounds, 1% hits; AID 1508602; in the data active = activation above about 4.9%;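 note: 0% = median of compound wells and 100% = cells with positive control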
MITF primary: inhibitors of human MITF; O75030; AlphaScreen MITF homodimerization, bead proximity signal; inhibition, % at 2.6 µM; 650,000 compounds, 0.91% hits; AID 1259374; in the data active = inhibition above about 50%;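 note: 0% = vehicle wells with protein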
* = called active by the depositor.

Screening CCOc1ccccc1N(CC(=O)NC1CC1)S(=O)(=O)c1ccc(Cl)cc1 returned FBW7 activator 0, TEAD-YAP block -5, GPR151 ag 2 and MITF primary 9.
For N#C/C(=C1/C(=O)Nc2ccc(Br)cc21)c1nnc2n1CCCCC2 the results were FBW7 activator 0, TEAD-YAP block 3, GPR151 ag -1 and MITF primary 6.
Cc1cc(C)nc(/N=C(\N)Nc2ccc(CC(=O)OC(C)C)cc2)n1 was read as FBW7 activator 0, TEAD-YAP block 40*, GPR151 ag 1 and MITF primary -6.
For C/C(=N/NC(=O)CNC(=O)c1ccccc1O)c1ccc(F)cc1 the results were FBW7 activator 0, TEAD-YAP block -1, GPR151 ag -1 and MITF primary 12.
For CC(C)(C)c1ccc(OCC(=O)c2ccc(O)cc2O)cc1 the results were FBW7 activator 0, TEAD-YAP block 96*, GPR151 ag -3 and MITF primary -6.
For Cc1cc(=O)oc2cc(OCC(=O)Nc3nnc(C4CCCO4)s3)ccc12 (stereo unspecified) the results were FBW7 activator 0, TEAD-YAP block -32, GPR151 ag -2 and MITF primary 7.
For CCOc1ccc(NC(=O)c2cc(OC)c(OC)c(OC)c2)cc1 the results were FBW7 activator 0, TEAD-YAP block 55*, GPR151 ag 1 and MITF primary -2.
For O=C(CSc1n[nH]c(/C=C/c2ccc(F)cc2)n1)Nc1cc(C(=O)O)cc([N+](=O)[O-])c1 the results were FBW7 activator 1, TEAD-YAP block 69*, GPR151 ag -6 and MITF primary 9.
For COc1cc(OC)cc(C(=O)N2CCN(c3cccc(C)c3C)CC2)c1 the results were FBW7 activator 0, TEAD-YAP block 47*, GPR151 ag -1 and MITF primary 12.
c1ccc(-c2nc3ccccc3s2)cc1 was read as FBW7 activator 0, TEAD-YAP block -36, GPR151 ag -2 and MITF primary 8.
`CN(C)CCNC(=O)c1ccc2c(c1)CC(c1nc3ncc(-c4ccnc(N)n4)cc3[nH]1)CO2` (stereo unspecified) gave FBW7 activator 2, TEAD-YAP block -48, GPR151 ag 1 and MITF primary 72*.
O=c1[nH]c2ccccc2c(O)c1O was read as FBW7 activator 0, TEAD-YAP block 38*, GPR151 ag -1 and MITF primary 8.
Screening Cc1ccc(NC(=O)/C(=C\c2ccc([N+](=O)[O-])o2)NC(=O)c2ccc(Cl)cc2)cc1 returned FBW7 activator 0, TEAD-YAP block 0, GPR151 ag 0 and MITF primary 15.
`Cc1ccccc1N1C(=O)c2ccc(Oc3ccc([N+](=O)[O-])cc3)cc2C1=O` gave FBW7 activator 0, TEAD-YAP block 4, GPR151 ag 0 and MITF primary 10.
CCN(CC)CNC(=O)c1cn(C)c2ccccc12 was read as FBW7 activator 0, TEAD-YAP block 0, GPR151 ag -2 and MITF primary 39.
For Cc1ccccc1OCc1nc2ccc(-c3ccnc(N)n3)cc2[nH]1 the results were FBW7 activator 0, TEAD-YAP block 52*, GPR151 ag 1 and MITF primary 6.
`COc1cccc(/C=N/NC(=O)C(C)SCc2ccccc2)c1O` (stereo unspecified) gave FBW7 activator 0, TEAD-YAP block 13, GPR151 ag 1 and MITF primary 12.
Screening CCOC(=O)C1=CN(CC)/C(=C\C=C\c2sc(C(=O)OCC)c[n+]2CC)S1 returned FBW7 activator -1, TEAD-YAP block 19, GPR151 ag 1 and MITF primary 7.
Screening CCC(=O)Nc1c2c(nn1-c1ccc(Cl)cc1)CS(=O)(=O)C2 returned FBW7 activator 1, TEAD-YAP block 3, GPR151 ag -1 and MITF primary 18.
Cc1cc(OCC(=O)Nc2nccs2)ccc1C(C)C was read as FBW7 activator 0, TEAD-YAP block 61*, GPR151 ag -1 and MITF primary -4.
Screening Cc1cc(N2CCOCC2)nc2ccc(NC(=O)c3ccncc3)cc12 returned FBW7 activator 0, TEAD-YAP block 49*, GPR151 ag 0 and MITF primary 6.
Screening O=c1c(O[C@@H]2OC([C@H](O)CO)[C@H](O)[C@H]2O)c(-c2ccc(O)c(O)c2)oc2cc(O)cc(O)c12 (stereo partly specified) returned FBW7 activator 0, TEAD-YAP block -7, GPR151 ag 1 and MITF primary 84*.
`COc1ccc(CCNC(=O)Cn2cnc3c(oc4ccccc43)c2=O)cc1OC` gave FBW7 activator 0, TEAD-YAP block 8, GPR151 ag 1 and MITF primary -4.
Screening Cc1c(C(=O)NC(=S)Nc2cccc(C(=O)O)c2)cccc1[N+](=O)[O-] returned FBW7 activator 0, TEAD-YAP block 9, GPR151 ag -1 and MITF primary 4.
For COc1ccccc1NC(=O)CN(Cc1ccccc1)S(=O)(=O)c1ccc(Br)cc1 the results were FBW7 activator 0, TEAD-YAP block -3, GPR151 ag 0 and MITF primary -5.
CC(C)CCN1C(=O)CCc2cc(NC(=O)NCc3ccc(F)cc3)ccc21 was read as FBW7 activator 0, TEAD-YAP block 3, GPR151 ag 1 and MITF primary 0.
`CCOC(=O)c1sc(N/N=C/c2ccccc2O)nc1C` gave FBW7 activator 0, TEAD-YAP block 49*, GPR151 ag 1 and MITF primary 7.
For CCc1ccc2nc(N3CCC(C(=O)N4CCCC4)CC3)sc2c1 the results were FBW7 activator 0, TEAD-YAP block 48*, GPR151 ag 0 and MITF primary 2.
`Cn1cccc(C(=O)Nc2ccc(CN3CCN(c4ccccn4)CC3)cc2)c1=O` gave FBW7 activator 0, TEAD-YAP block 46*, GPR151 ag -9 and MITF primary 7.
`Cc1ccc(Cl)cc1N1CCN(c2c(-c3ccc4c(c3)OCC(=O)N4)c(=O)c2=O)CC1` gave FBW7 activator 0, TEAD-YAP block 61*, GPR151 ag 4 and MITF primary -6.
For CC(=O)Oc1ccccc1/C=C/c1nc2ccccc2c(=O)o1 the results were FBW7 activator 0, TEAD-YAP block 59*, GPR151 ag -9 and MITF primary 17.
Screening COc1cccc(C2C(C#N)=C(N)Oc3ccc4ccccc4c32)c1 (stereo unspecified) returned FBW7 activator 0, TEAD-YAP block 50*, GPR151 ag -1 and MITF primary 17.
Cc1nc(N)sc1C(=O)N/N=C/c1c(Cl)ccc(Cl)c1Cl was read as FBW7 activator 2.5*, TEAD-YAP block 9, GPR151 ag 1 and MITF primary 15.
`COc1ccc(/C=C/C(=O)Nc2ncc(Cc3ccccc3)s2)cc1` gave FBW7 activator 0, TEAD-YAP block -2, GPR151 ag 0 and MITF primary 4.
For Clc1ccc(SCCN2CCNCC2)cc1 the results were FBW7 activator 0, TEAD-YAP block 11, GPR151 ag 0 and MITF primary 31.
COc1ccc(NC(=O)c2cc([N+](=O)[O-])ccc2O)cc1 was read as FBW7 activator 1, TEAD-YAP block 86*, GPR151 ag -10 and MITF primary -7.
